The list is not random: actives were taken first. Their share in the collection is about 3.1%.
ARNT TACC3 PPI: disruptors of ARNT/TACC3 protein interaction, primary screen, biochemical, AlphaScreen, single concentration. Transforming acidic coiled-coil-containing protein 3 (Homo sapiens), Q9Y6A5. 390,000 tested, 0.66% active. inhibition, % at 9.99 µM. AlphaScreen His-ARNT PAS-B/GST-TACC3 binding, luminescence; TACC3 fragment carries E629A point mutation;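 active = mean inhibition of replicates at least 50% and at least half of replicates each reaching 50%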
HSF1 activator: HSF-1 activators, primary screen, NIH3T3-HGL cells, MG132 stress, luminescence, single point. activation, % at 9 µM. NIH3T3-HGL HSF-1 luciferase reporter, 8 h; 100% = twice DMSO control signal. AID 504408, 2011. 300,000 tested, 1.7% active;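 active = mean replicate activation of at least 50% with a set share of replicates each reaching 50%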
HIF act: HIF pathway transcriptional activators, primary screen, cell-based, U2OS HRE-luciferase, luminescence | 300,000 tested, 0.32% active | activation, % at 7.5 µM (by protocol) | U2OS HRE-luciferase reporter; normalized: DMSO 0%, desferrioxamine 100% | AID 1910, 2009;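 active = mean activation of at least 10% of the iron chelator positive control signal, with at least half of replicates also reaching 10%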
HSF1 inhib: HSF1 inhibitors in luciferase reporter cells, primary screen, cell-based, NIH3T3, luminescence | activity change, negative = inhibition, % at 7.5 µM (by protocol) | AID 2098, 2009 | NIH3T3-HGL HSE-luciferase, MG132-induced, luminescence 8 h; stronger effect = lower value | 300,000 tested, 0.77% active;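 active = more than half of replicate wells show activity change below -50%, luminescence cut by over half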;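 also: luciferase reports HSF-1 transcriptional activity via heat shock element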
HSP90 inh: HSP90 inhibitors, primary screen, cell lysate, luminescence | Rabbit reticulocyte lysate, luciferase refolding luminescence, 3 h | inhibition, % at 5.6 µM | Heat shock protein HSP 90 (rabbit reticulocyte lysate; luciferase refolding) | 290,000 tested, 0.91% active | AID 1789, 2009;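 active = inhibition above the screen-wide mean plus 3 SD, computed separately per campaign, cut at about 16% in these data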;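 also: inhibitors lower the luminescence because luciferase stays unfolded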
Of the large screens only hits and unclear results are named; the others gave an inactive call; ! = a repeat was not active.

CCc1ccc(N2C(=O)NC(=O)/C(=C\c3cccn3CCOc3ccc(C(C)C)cc3)C2=O)cc1	HSP90 inh 31.0
CNc1cc(Cl)c2nonc2c1[N+](=O)[O-]	HSF1 activator 168.4
OCC1(CO)COC(c2cccnc2)N1 (configuration not stated)	HSF1 activator 66.0
O=C(O)[C@@H]1[C@@H](CO)[C@@H]2Cn3c(ccc(-c4cncnc4)c3=O)[C@H]1N2C(=O)NC1CCCC1	none (no result: HSF1 activator, HIF act, HSF1 inhib, HSP90 inh)
CCOC(=O)[C@@H]1[C@@H]2NC(=S)N(C)[C@@]1(COCc1ccc(OC)cc1)Oc1ccccc12	none (no result: HSF1 activator, HIF act, HSF1 inhib, HSP90 inh)
COc1ccc(C#Cc2ccc([C@H]3[C@H](CO)N4CCCCN(C(=O)Cc5ccncc5)C[C@@H]34)cc2)cc1	none (no result: HSF1 activator, HIF act, HSF1 inhib, HSP90 inh)
CCN1[C@@H]2Cn3c(ccc(-c4cccc(C(=O)N(C)C)c4)c3=O)[C@H]1[C@@H](C(=O)OC)[C@@H]2CO	none (no result: HSF1 activator, HIF act, HSF1 inhib, HSP90 inh)
CCCCn1c(O)c(/C=N/NC(=O)c2ccncc2)c(=O)[nH]c1=S	ARNT TACC3 PPI 60
CC=Cc1ccc2n(c1=O)C[C@@H]1[C@@H](CO)[C@H](C(=O)O)[C@H]2N1S(=O)(=O)c1ccccc1C (mixture of isomers)	none (no result: HSF1 activator, HIF act, HSF1 inhib, HSP90 inh)
Cc1cccc(S(=O)(=O)N2[C@@H]3Cn4c(ccc(-c5ccncc5)c4=O)[C@H]2[C@@H](C(=O)O)[C@@H]3CO)c1	none (no result: HSF1 activator, HIF act, HSF1 inhib, HSP90 inh)
CCn1c(=O)cc(SCC(=O)N2CCC3(CC2)OCCO3)c2ccccc21	HSF1 activator 68
CCCCC(=O)N/N=C/c1c(O)n(CCc2ccccc2)c(=O)[nH]c1=O	none (no result: ARNT TACC3 PPI)
O=C(Cc1ccccc1)N1CCCCN2[C@@H](CO)[C@H](c3ccc(C#CC4(O)CCCC4)cc3)[C@@H]2C1	none (no result: HSF1 activator, HIF act, HSF1 inhib, HSP90 inh)
O=C(O)[C@H]1[C@H](CO)[C@H]2Cn3c(ccc(-c4ccncc4)c3=O)[C@@H]1N2C(=O)C1CCCCC1	none (no result: HSF1 activator, HIF act, HSF1 inhib, HSP90 inh)
COCCCNC(=O)c1c(NC(=O)c2ccco2)n(Cc2ccccc2)c2nc3ccccc3nc12	none
CC(C)(CN)CC(=O)O	HSF1 activator 82.7 (no result: ARNT TACC3 PPI)
COCCCNC(=O)c1c(N)n(Cc2ccco2)c2nc3ccccc3nc12	HSF1 activator 114.9 (no result: ARNT TACC3 PPI)
COc1cccc(C2C([N+](=O)[O-])=C(N)Oc3c2c(=O)oc2ccccc32)c1 (configuration not stated)	HSF1 activator 59
O=C1NC(=S)N(C2CC2)C(=O)/C1=C/c1ccc2c(c1)CCN2CCCCl	HSF1 inhib -79
O=C(Cc1ccccc1)N1C[C@@H]2[C@H](c3ccccc31)[C@@H](CO)N2Cc1ccccc1	none (no result: HSF1 activator, HIF act, HSF1 inhib, HSP90 inh)
Cn1c(O)c(/C=N/NC(=O)c2ccncc2)c(=O)n(C)c1=S	ARNT TACC3 PPI 59
O=C(N/N=C/c1c(O)n(C2CC2)c(=S)[nH]c1=O)c1ccccc1O	ARNT TACC3 PPI 60
COC(=O)[C@H]1[C@H](CO)[C@H]2Cn3c(ccc(-c4ccccc4)c3=O)[C@@H]1N2CCc1ccccc1	none (no result: HSF1 activator, HIF act, HSF1 inhib, HSP90 inh)
CC[C@H](C)/C=C(C)/C=C/C1=CC2=C(Cl)C(=O)[C@@](C)(OC(C)=O)C(=O)C2=CO1	none (no result: HSP90 inh)
CC(=O)OC1CCC2(/C=N/O)C(=CCC3C4CCC(=O)C4(C)CCC32)C1 (configuration not stated)	none
Cc1cc(C)nc(-n2c(C)nc3cc(Cl)ccc3c2=O)c1	HSF1 inhib -77.9
Cc1ccc(NC(=S)NCCc2cnc[nH]2)cc1C	none (no result: HSF1 activator, HIF act, HSF1 inhib)
COC(=O)[C@@H]1[C@@H](CO)[C@@H]2Cn3c(ccc(-c4cccc(OC)c4)c3=O)[C@H]1N2CC1CC1	none (no result: HSF1 activator, HIF act, HSF1 inhib, HSP90 inh)
Nc1ccccc1C(=O)OCC(=O)c1ccc2c(c1)OCCO2	HSF1 inhib -57
O=C(N/N=C/c1c(O)n(Cc2ccccc2)c(=O)[nH]c1=O)c1ccncc1	none (no result: ARNT TACC3 PPI)
CC12CCC3C(CC=C4CC5(CCC43C)OCCO5)C1CCC2=O (configuration not stated)	HSF1 inhib -74
N#Cc1cccc(-c2ccc([C@H]3[C@H]4CN(C(=O)Cc5cccnc5)CCCCN4[C@H]3CO)cc2)c1	none (no result: HSF1 activator, HIF act, HSF1 inhib, HSP90 inh)
COc1cc2c(cc1OC)-c1c(OC)c(OC)cc3c1[C@H](C2)N(C)CC3	ARNT TACC3 PPI 69 (no result: HSF1 activator)
CSc1ccc(C(=O)C2CCCN(Cc3cc4ccccc4[nH]3)C2)cc1 (configuration not stated)	none
Cn1c(O)c(/C=N/NC(=O)c2ccncc2)c(=O)[nH]c1=S	none (no result: ARNT TACC3 PPI)
CCC(C)/C=C(C)/C=C/C1=CC2=C(Cl)C(=O)C(C)(OC(C)=O)C(=O)C2=CO1 (configuration not stated)	ARNT TACC3 PPI 49
CNC(=O)Oc1cccc(-c2cn3cc(Cl)ccc3n2)c1	HSP90 inh 49
CC1[C@H]2Cc3ccc(O)cc3[C@]1(C)CCN2C (some centres not stated)	none (no result: HSF1 activator, HIF act, HSF1 inhib, HSP90 inh)
COCCOC(=O)c1c(N)n(Cc2ccco2)c2nc3ccccc3nc12	ARNT TACC3 PPI 62.4
O=C(O)[C@@H]1[C@@H](CO)[C@@H]2Cn3c(ccc(C4=CCCC4)c3=O)[C@H]1N2C(=O)Cc1ccccn1	none (no result: HSF1 activator, HIF act, HSF1 inhib, HSP90 inh)
COC(=O)c1c(N)n(Cc2ccc(OC)cc2)c2nc3ccccc3nc12	ARNT TACC3 PPI 14.8 (no result: HSF1 activator, HIF act, HSF1 inhib)
CN1CCN(c2ccc(S(C)(=O)=O)cc2[N+](=O)[O-])CC1	none
COC(=O)[C@H]1[C@H](CO)[C@H]2Cn3c(ccc(-c4ccccc4)c3=O)[C@@H]1N2C(=O)c1ccccc1F	none (no result: HSF1 activator, HIF act, HSF1 inhib, HSP90 inh)
O=C(N/N=C\C1C(=O)NC(=S)N(c2ccccc2)C1=O)c1ccc(O)cc1 (configuration not stated)	ARNT TACC3 PPI 71.9
CCCC(=O)NC1=C(N2CC2)C(=O)C(NC(=O)CCC)=C(N2CC2)C1=O	none (no result: HSF1 activator, HIF act, HSF1 inhib, HSP90 inh)
O=C(Cc1ccccn1)N1CCCCN2[C@H](CO)[C@@H](c3ccc(-c4ccc(F)cc4)cc3)[C@H]2C1	none (no result: HSF1 activator, HIF act, HSF1 inhib, HSP90 inh)
CC(C)[C@]12O[C@H]1[C@@H]1O[C@]13[C@]1(O[C@H]1C[C@H]1C4=C(CC[C@@]13C)C(=O)OC4)[C@@H]2O	HSF1 inhib -68 (no result: ARNT TACC3 PPI)
CN(C)Cc1c[nH]c2ccccc12	none (no result: HSF1 activator, HIF act, HSF1 inhib, HSP90 inh)
CC=Cc1ccc2n(c1=O)C[C@H]1[C@H](CO)[C@@H](C(=O)OC)[C@@H]2N1CC1CCOCC1 (mixture of isomers)	none (no result: HSF1 activator, HIF act, HSF1 inhib, HSP90 inh)
CCCN1[C@@H]2c3cccc(=O)n3C[C@H]1[C@H](CO)[C@H]2C(=O)N(C)C	none (no result: HSF1 activator, HIF act, HSF1 inhib, HSP90 inh)
COC(=O)C1CN(C#N)N(c2ccc(Cl)cc2)C12c1ccccc1-c1ccccc12 (configuration not stated)	HSF1 inhib -95 (no result: ARNT TACC3 PPI)
COc1ccc(C2C([N+](=O)[O-])=C(N)Oc3c2c(=O)oc2ccccc32)cc1 (configuration not stated)	none (no result: ARNT TACC3 PPI)
O=C(O)[C@@H]1[C@@H](CO)[C@@H]2Cn3c(ccc(-c4ccccc4)c3=O)[C@H]1N2S(=O)(=O)c1ccccc1F	none (no result: HSF1 activator, HIF act, HSF1 inhib, HSP90 inh)
C=CCn1c(O)c(/C=N/NC(=O)c2ccncc2)c(=O)[nH]c1=O	ARNT TACC3 PPI 78
CN1CCN(c2ccc([N+](=O)[O-])c3no[n+]([O-])c23)CC1	ARNT TACC3 PPI 38
